Sampled rows, rich in hits. Any-hit rate of the full collection: about 19%.
VP16 counter = inhibits Gal4-VP16 luciferase reporter, ROR gamma counter-screen; Drosophila S2 Gal4-VP16 UAS-luciferase, luminescence, 20 h; Potency, µM (top dose mostly 53.6 µM), without a hit: top-dose activity, negative = inhibition, hits mostly inhibitors; 310,000 compounds, 3.5% hits;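 further: Gal4-VP16 expression switched on by copper sulfate through the metallothionein promoter; nearly all actives have a fitted effect of over 50% in size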
TDP1 cell CPT = DT40-hTDP1 cell growth loss with CPT. chicken DT40 Tdp1-/-;hTDP1 cells + 20 nM CPT, ATP luminescence, 48 h. 420,000 compounds, 12% hits. AID 686979. Potency, µM (highest dose often 46.2 µM), for inactives: at the highest dose activity change, negative = growth inhibition, actives largely listed as inhibitors; further: nearly all actives have a fitted effect of over 55% in size
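Chicken DT40 Tdp1-/- cells stably complemented with human TDP1 were seeded at 400 cells/well in medium containing 20 nM camptothecin, exposed to pin-transferred compounds, and grown at 37 °C for at least 48 hr. Viability was read as ATP luminescence.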
DT40 TDP1 no CPT = qHTS for Inhibitors of human tyrosyl-DNA phosphodiesterase 1 (TDP1): qHTS in cells in absence of CPT; DT40 Tdp1-/- hTDP1 cells, no CPT, ATP luminescence, 48 h; Potency, µM (titrated, usually from 46.2 µM), for inactives: at the top dose activity change, negative = growth inhibition, usual class: inhibitors; 420,000 compounds, 15% hits; AID 686978, 2013; further: nearly all actives have a fitted effect of over 55% in size
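Stably hTDP1-transfected Tdp1-null chicken DT40 cells were treated with library compounds minus camptothecin and grown for at least 48 hr at 37 °C, after which cellular ATP was quantified by luminescence.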
TDP1 inh = inhibitors of human tyrosyl-DNA phosphodiesterase TDP1; AID 485290; recombinant TDP1, AlphaScreen DNA substrate cleavage; 350,000 compounds, 0.28% hits; Potency, µM (highest dose often 130 µM), for inactives: top-dose activity change, negative = inhibition, actives largely listed as inhibitors; Q9NUW8; further: nearly all actives have a fitted effect of over 40% in size
Target sequence (Q9NUW8 whole entry, looked up): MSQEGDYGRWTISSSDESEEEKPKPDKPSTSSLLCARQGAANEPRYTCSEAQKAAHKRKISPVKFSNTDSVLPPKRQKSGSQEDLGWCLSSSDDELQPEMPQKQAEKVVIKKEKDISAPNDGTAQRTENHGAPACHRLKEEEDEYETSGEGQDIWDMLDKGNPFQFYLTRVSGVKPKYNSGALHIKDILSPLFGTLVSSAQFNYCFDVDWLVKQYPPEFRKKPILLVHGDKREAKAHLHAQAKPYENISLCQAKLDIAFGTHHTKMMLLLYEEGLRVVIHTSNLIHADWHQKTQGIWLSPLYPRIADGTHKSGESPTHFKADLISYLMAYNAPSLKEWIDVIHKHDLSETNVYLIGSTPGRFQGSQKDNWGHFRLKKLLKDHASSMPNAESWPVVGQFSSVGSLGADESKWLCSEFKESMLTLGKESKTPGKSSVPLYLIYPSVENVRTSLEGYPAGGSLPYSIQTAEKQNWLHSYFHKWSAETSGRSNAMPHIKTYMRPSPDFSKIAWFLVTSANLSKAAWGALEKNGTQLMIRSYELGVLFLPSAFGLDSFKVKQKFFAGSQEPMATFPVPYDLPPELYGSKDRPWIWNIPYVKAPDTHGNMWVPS
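Enzyme-compound mixtures sat 15 min at room temperature, followed by a 5 min reaction with 15 nM final substrate and 10 min with AlphaScreen beads. Recombinant human Tdp1 was used at 1 nM final.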
RORg inh = ROR gamma (mouse) transcription inhibition; P51450; Drosophila S2 Gal4-RORgamma UAS-luciferase reporter, 20 h; Potency, µM (doses to about 53.6 µM), without a hit: at the highest dose activity change, negative = inhibition, most hits filed as inhibitors; 310,000 compounds, 5.4% hits; further: nearly all actives have a fitted effect of over 60% in size
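Compounds are pin-transferred onto Drosophila Schneider cells expressing a copper-inducible Gal4–ROR gamma transactivation domain fusion. After 1 hr, copper sulfate is added to 700 uM final; luciferase is read 20 hr later.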
* = called active by the depositor; ? = inconclusive; . = not tested or not shown; [ ] = another dose, or the depositor's remark. The call rests on the fitted dose curve; in most records, active means well fitted curve in the direction sought with a large enough effect; inconclusive means small, poorly fitted or top-dose-only effect, or another doubt; inactive means no such curve, though single readings can be large; an effect the other way counts as inactive or inconclusive. On the % scale 0 is the no-effect control and ±100 the full control effect; potency means the concentration at half of the fitted maximal effect.

SMILES | VP16 counter | TDP1 cell CPT | DT40 TDP1 no CPT | TDP1 inh | RORg inh
O=C(NC(NC(=S)Nc1ccccc1C(=O)O)C(Cl)(Cl)Cl)c1ccccc1 (stereo not given) | 5% | -26% | -10% | -9% | -14%
CC1Cc2cc(S(=O)(=O)NCCc3ccc(Cl)cc3)ccc2N1C(=O)C1CCC1 (stereo not given) | . | ? | 18µM* | 5% | .
O=C(NC1CCCC1)C(c1ccccn1)N(C(=O)c1csnn1)c1ccccc1 (stereo not given) | 6% | -4% | ? | 8%[0.0935 µM] | ?
COc1ccc(Cl)cc1NCCC(O)c1ccc(F)cc1 (stereo not given) | 1% | 18µM* | 9.2µM* | . | 21%
COc1ccc(NC(=O)CN2CC(c3ccccc3)CC2=O)cc1OC (stereo not given) | -8% | -9% | -3% | 5% | -37%
CCOc1ccc(N=NC2C(=O)N(C(N)=S)N=C2C)cc1 (stereo not given) | 0.35µM* | -6% | ? | . | 0.32µM*
COc1c(N)c2c(c([N+](=O)[O-])c1OC)C(=O)OC2 | . | -2% | -26% | . | .
CN1CSC2=C(C#N)C(c3cccc(OCc4ccccc4)c3)CC(=O)N2C1 (stereo not given) | -13% | 21µM* | ? | 5% | ?
CNC(=O)Cn1ncc2c3ccccc3n(C)c2c1=O | -11% | 4% | 2% | . | 13%
COC(=O)c1ccc(NC(=O)COC(=O)C2CC(=O)N(Cc3ccccc3)C2)cc1 (stereo not given) | 1% | 1% | 8% | 3% | 13%
Cn1c(=O)c2c(-c3ccccc3)n(-c3ccccc3Br)cc2n(C)c1=O | . | 4.6µM* | 5.2µM* | . | .
CCOC(=O)c1ccccc1NC(=O)CSc1ncc(C(=O)OCC)c(N)n1 | 0% | ? | ? | 0% | 6%
Cc1cc(C#N)c(C)n1-c1cc(S(=O)(=O)N2CCOCC2)ccc1N1CCCC1 | 18% | 16µM* | 15µM* | 5% | 1%
CCC(Oc1ccccc1)C(=O)Nc1ccc(OCc2cc(=O)n3ccc(C)cc3n2)cc1 (stereo not given) | . | ? | 18µM* | -3% | .
COc1ccc(C(=O)N2CCc3cc(OC)c(OC)cc3C2c2cccc([N+](=O)[O-])c2)cc1OC (stereo not given) | 1% | ? | 18µM* | 7% | 18%
CCC/C=C/c1ccc(CN2C(C(C)C)C(=O)N(Cc3cn(CC4CCCCC4)nn3)CCS2(=O)=O)cc1 (stereo not given) | . | 16µM* | 12µM* | . | .
CC(OC(=O)CCCc1nc2ccccc2s1)C(=O)NC(N)=O (stereo not given) | ? | 10% | -1% | 6% | -34%
COc1ccccc1NC(=O)C1CCCN(c2nnc(C)c3c(C)n(-c4ccccc4)nc23)C1 (stereo not given) | . | 16µM* | 8.2µM* | 6% | .
O=C(Oc1cccc2cccnc12)c1ccco1 | 4µM* | ? | 21µM* | 6%[56.1 µM] | 1.6µM*
Cn1c(C(=O)N2CCN(C(=O)c3ccco3)CC2)cc2c(=O)n3ccccc3nc21 | 14µM* | -16% | -7% | -2% | 25%
N#Cc1c(-c2ccccc2)nc(-c2ccccc2)nc1N1CCOCC1 | -3% | -17% | ? | 4% | -1%
C[C@@H]1O[C@H](O[C@@H]2\C=C/C=C\C=C/C=C\C[C@H](C)OC(=O)/C=C\[C@H]3O[C@@H]3C[C@H](O)C[C@]3(O)C[C@@H](O)[C@@H](C(=O)O)[C@H](C2)O3)[C@@H](O)[C@H](N)[C@@H]1O (stereo in doubt) | 8%[17 µM] | . | . | 16%[21 µM] | -8%[16.9 µM]
Cc1cc(SCC(=O)N2CCN(C(=O)c3ccco3)CC2)c(C)cc1Br | . | -28% | -26% | 3% | .
CC(=O)N1Cc2cc(C(=O)NCC(F)(F)F)nc(-c3cccc(-c4cccnc4)c3)c2[C@H]1CCO | . | -20% | -19% | . | .
Cc1cccc(Nc2nnc(-c3ccc(C)c(S(=O)(=O)N4CCCCC4)c3)c3ccccc23)c1 | . | ? | ? | -2%[12.3 µM] | .
SMILES | VP16 counter | TDP1 cell CPT | DT40 TDP1 no CPT | TDP1 inh | RORg inh
Cc1ccsc1C(=O)OCC(=O)Nc1ccc(Cl)cc1C(F)(F)F | -8% | -2% | 2% | -1% | 5%
CCN(CC(=O)Nc1ccc(NC(C)=O)cc1)C(=O)CCN1C(=O)c2cccc([N+](=O)[O-])c2C1=O | 0% | 9% | 3% | 2% | -15%
Cc1cccc(NC(=O)CSc2nnc(C3CC3)n2CC2CCCO2)c1 (stereo not given) | 0% | 27% | -3% | 1% | -6%
Cc1c(C)n(Cc2ccc(F)cc2)c2ccc(C(=O)NCc3ccco3)cc12 | . | ? | ? | 0% | .
COc1ccc(C2c3c(n(C)c4ccccc34)C(=O)N2CC(=O)Nc2cccc(Cl)c2C)cc1 (stereo not given) | . | ? | ? | 3% | .
CC(C)(C)C(c1nc2ccccc2[nH]1)n1c(-c2cc(Cl)cc(Cl)c2)nc2ccccc21 (stereo not given) | . | ? | 16µM* | . | .

Screening data as filed in PubChem.
